Nine compounds from PubChem BioAssay (Tox21) can be followed below.

Inconclusive results are not listed. Calls of active or inactive are those of the source. Unless noted, calls come from the whole dose curve; as a rule, active = well fitted curve in the direction sought with a large enough effect in the repeat runs; inconclusive = weak or mixed curves; inactive = no such curve, though single readings can be large; an effect the other way counts as inactive or inconclusive.

Test [1] in a line: qHTS RealTime-Glo MT Cell Viability Assay in HEK293 cells - 24 hour (AID 1224886). Note: top concentration of the series differs between compounds; nearly all actives have a fitted effect of over 50% in size. The method in brief: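 Cells + reagent dispensed (600 cells/well, HEK293) → 5 h at 37 C/5% CO2 → 23 nL compound in DMSO pinned → 40 h at 37 C → luminescence read at 0, 8, 16, 24, 32, 40 h.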
On the technique in general: qHTS replaces the single test concentration by a dilution series.

Test [2] is described as follows: qHTS RealTime-Glo MT Cell Viability Assay in HEK293 cells - 8 hour (AID 1224887). Note: top concentration of the series differs between compounds; nearly all actives have a fitted effect of over 50% in size. The method in brief:
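Tox21 screen in HEK293 using RealTime-Glo MT chemistry, with cells and reagent co-dispensed. Luminescence proportional to viable cell number was captured at intervals during 40 h compound exposure at 37 C.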

The nature of test [3]: A CellTox Green Cytotoxicity Assay to monitor cytotoxicity in HEK293 cells - 16 hour (AID 1224888). Note: nearly all actives have a fitted effect of over 35% in size. The method in brief: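 Seeding of HEK293 cells together with cytotoxicity dye preceded a 5 h incubation at 37 C/5% CO2. Test compounds in DMSO were then added and fluorescence monitored across 40 h.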
Test [4] in a line: qHTS RealTime-Glo MT Cell Viability Assay in HepG2 cells - 0 hour (AID 1224889). Note: nearly all actives have a fitted effect of over 50% in size. The method in brief:
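Real-time, nonlytic viability: 600 HepG2 cells/well mixed with NanoLuc enzyme plus prosubstrate; 5 h settle, compound (DMSO) added by pintool; luminescence monitored over 40 h at 37 C.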

Test [5] can be described thus: A CellTox Green Cytotoxicity Assay to monitor cytotoxicity in HepG2 cells - 8 hour (AID 1224890). Note: nearly all actives have a fitted effect of over 45% in size. Note: potency is the fitted concentration of half-maximal effect. The method in brief:
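Nonlytic assay: viable cells exclude the dye, so fluorescence scales with cell death. HepG2 at 600 cells/well, compounds added after 5 h, signal read across 40 h.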

Test [6] is described as follows: qHTS assay to identify small molecule antagonists of the estrogen receptor alpha (ER-alpha) signaling pathway using the BG1 cell line in the presence of 0.1 nM 17-beta-estradiol - cell viability counter screen (AID 1259241). Note: nearly all actives have a fitted effect of over 40% in size. The method in brief: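 Following 5 days in phenol red-free medium with charcoal-stripped serum, VM7Luc4E2 cells received test compounds alongside 0.1 nM 17beta-estradiol (final) at 37C for 22 hr. Live cells were then quantified via protease-substrate fluorescence.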

A short description of test [7]: qHTS assay to identify small molecule HDAC inhibitors (AID 1259364). Note: potency is the fitted concentration of half-maximal effect.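 Note: wild-type HCT-116 cells with endogenous class I/II HDAC activity; nearly all actives have a fitted effect of over 45% in size.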 Summed up:
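Relative class I and II HDAC activity is taken from the luminogenic signal in HCT-116 cells, with compound exposure 2 hr and reagent development 30 min at room temperature.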

Test [8] is described as follows: qHTS assay to identify small molecule HDAC inhibitors - cell viability counter screen (AID 1259365). Note: series mostly up to about 92 µM; nearly all actives have a fitted effect of over 50% in size. Summed up:
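HCT-116 wild-type, overnight attachment; 2hr drug exposure, 37C; CellTiter-Glo luminescent ATP readout after 30min RT.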

A short description of test [9]: qHTS assay to identify small molecule agonists of the sonic hedgehog signaling (Shh) pathway - cell viability counter screen (AID 1259366). Note: nearly all actives have a fitted effect of over 50% in size. Summed up: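 Compounds in DMSO were pin-transferred onto 3T3 Gli1-Luc cells that had settled 4hr; plates then stood 24hr at 37C and 5% CO2. One hour before the end, CellTiter-Fluor was added and fluorescence recorded.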
Test [10] in a line: qHTS assay to identify small molecule antagonists of the sonic hedgehog signaling (Shh) pathway - cell viability counter screen (AID 1259367). Note: nearly all actives have a fitted effect of over 55% in size. Summed up: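 Cells: 3T3 Gli1-Luc, 2,000/well, 4 hr pre-incubation. Compounds in DMSO, then conditioned medium. Incubation 24 hr, 37C, 5% CO2. CellTiter-Fluor at 23 hr, 1 hr, fluorescence.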
The nature of test [11]: qHTS assay to identify small molecule agonists of the sonic hedgehog signaling (Shh) pathway (AID 1259368; calls by dose curve;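 note: NIH/3T3-derived 3T3Gli1-Luc cells carrying a stable Gli1-driven firefly luciferase reporter; series mostly up to about 92 µM; nearly all actives have a fitted effect of over 15% in size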). The method in brief:
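Mouse fibroblast (NIH/3T3) reporter cells with stably integrated Gli1-Luc were treated 24 hr with compound; firefly luciferase luminescence served as the read-out.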

Test [12] is described as follows: qHTS assay to identify small molecule antagonists of the sonic hedgehog signaling (Shh) pathway (AID 1259369; calls by dose curve; note: nearly all actives have a fitted effect of over 45% in size). Summed up: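 Conditioned medium drives Shh signalling in 3T3Gli1-Luc cells; compounds in DMSO co-applied, 24hr at 37 C, then luciferase luminescence.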
Test [13] is described as follows: qHTS assay to identify small molecule agonists of the androgen receptor (AR) signaling pathway in the presence of an antagonist - cell viability counter screen (AID 1259379).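 Note: MDA-kb2 human breast cancer cells carrying an MMTV luciferase reporter; series mostly up to about 92 µM; nearly all actives have a fitted effect of over 25% in size.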 Summed up:
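A CellTiter-Fluor read-out measured viability of MDA-kb2 reporter cells (MMTV promoter with AR and GR response elements). Treatment: nilutamide 3.0uM final with compounds at 15 concentrations, 16 hr, 37C, 0% CO2.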

The nature of test [14]: qHTS assay to identify small molecule antagonists of the androgen receptor (AR) signaling pathway using the MDA cell line in the presence of 0.5 nM R1881 - cell viability counter screen (AID 1259242). Note: nearly all actives have a fitted effect of over 45% in size. The method in brief: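 R1881 at 0.5 nM final stimulated MDA-kb2 cells during 16 hr compound treatment at 37C. Cytotoxicity read: CellTiter-Fluor fluorescence after 30 min.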

The target of test [15] is Estrogen receptor (Homo sapiens) (UniProt P03372). Nature of the test: qHTS assay to identify small molecule antagonists of the estrogen receptor alpha (ER-alpha) signaling pathway using the BG1 cell line in the presence of 0.1 nM 17-beta-estradiol (AID 1259244). Note: nearly all actives have a fitted effect of over 50% in size. The method in brief:
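VM7Luc4E2; 4xERE-luciferase; 0.1 nM E2 final; 22 h co-incubation, 37C; ONE-Glo luminescence after 30 min at room temperature.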

Test [16] can be described thus: qHTS assay to identify small molecule phospholipidosis (PLD) inducers (AID 1259344; active = well fitted curve in the direction sought with a large enough effect; an effect the other way counts as inactive or inconclusive). The method in brief:
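Phospholipidosis is scored by imaging LipidTOX-stained pits in HepG2 cells exposed to compound for 24 h at 37 C; pit counts and integrated intensities per well and per cell serve as outputs.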

In test [17] the target is Estrogen receptor beta (Homo sapiens) (UniProt Q92731). Nature of the test: qHTS assay to identify small molecule antagonists of the estrogen receptor beta (ER-beta) signaling pathway (AID 1259378; active = well fitted inhibition curve with a large enough effect in the signal ratio in the repeat runs, not every such curve was filed as active; the % refers to the signal ratio). Summed up:
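Antagonist mode: compounds added to beta-lactamase reporter HEK293T ER-beta-UAS cells stimulated with E2 (1nM final), 16 hr at 37C. LiveBLAzer B/G FRET substrate, 2 hours room temperature, fluorescence read-out.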

Test [18] is described as follows: qHTS assay to identify small molecule agonists of the estrogen receptor beta (ER-beta) signaling pathway - cell viability counter screen (AID 1259380). Note: nearly all actives have a fitted effect of over 30% in size. Summed up: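 Cells used were ER-beta-UAS-bla HEK293T in medium with 2% charcoal-stripped FBS. They were treated for 16 hr at 37C. Viability came from CellTiter-Glo luminescence.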
The target in test [19] is Estrogen receptor beta (Homo sapiens) (UniProt Q92731). As to the kind of experiment: qHTS assay to identify small molecule agonists of the estrogen receptor beta (ER-beta) signaling pathway (AID 1259377; active = well fitted activation curve with a large enough effect in the signal ratio in the repeat runs, not every such curve was filed as active; the % refers to the signal ratio). Summed up:
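qHTS in ER-beta-UAS-bla HEK293T cells: 6 hr settling, then 16 hr compound at 37C, then LiveBLAzer substrate 2 h at RT before fluorescence reading.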

Chain of Estrogen receptor (Homo sapiens) (P03372 whole entry, looked up): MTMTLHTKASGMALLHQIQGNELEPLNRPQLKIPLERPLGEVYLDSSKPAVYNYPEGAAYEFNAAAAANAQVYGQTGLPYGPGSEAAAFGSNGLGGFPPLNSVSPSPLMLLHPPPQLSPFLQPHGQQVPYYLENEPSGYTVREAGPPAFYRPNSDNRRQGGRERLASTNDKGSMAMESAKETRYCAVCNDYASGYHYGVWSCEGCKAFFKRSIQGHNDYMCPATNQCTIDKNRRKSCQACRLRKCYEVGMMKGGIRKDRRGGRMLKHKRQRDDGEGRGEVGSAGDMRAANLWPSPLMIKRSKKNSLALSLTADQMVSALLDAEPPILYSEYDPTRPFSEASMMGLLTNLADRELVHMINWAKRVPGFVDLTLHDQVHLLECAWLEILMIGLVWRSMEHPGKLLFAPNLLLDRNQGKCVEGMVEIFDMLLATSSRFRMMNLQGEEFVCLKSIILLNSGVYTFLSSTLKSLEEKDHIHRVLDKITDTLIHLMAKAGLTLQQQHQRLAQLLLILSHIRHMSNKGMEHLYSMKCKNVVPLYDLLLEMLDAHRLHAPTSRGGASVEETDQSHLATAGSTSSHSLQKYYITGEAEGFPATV
Chain of Estrogen receptor beta (Homo sapiens) (Q92731 whole entry, looked up): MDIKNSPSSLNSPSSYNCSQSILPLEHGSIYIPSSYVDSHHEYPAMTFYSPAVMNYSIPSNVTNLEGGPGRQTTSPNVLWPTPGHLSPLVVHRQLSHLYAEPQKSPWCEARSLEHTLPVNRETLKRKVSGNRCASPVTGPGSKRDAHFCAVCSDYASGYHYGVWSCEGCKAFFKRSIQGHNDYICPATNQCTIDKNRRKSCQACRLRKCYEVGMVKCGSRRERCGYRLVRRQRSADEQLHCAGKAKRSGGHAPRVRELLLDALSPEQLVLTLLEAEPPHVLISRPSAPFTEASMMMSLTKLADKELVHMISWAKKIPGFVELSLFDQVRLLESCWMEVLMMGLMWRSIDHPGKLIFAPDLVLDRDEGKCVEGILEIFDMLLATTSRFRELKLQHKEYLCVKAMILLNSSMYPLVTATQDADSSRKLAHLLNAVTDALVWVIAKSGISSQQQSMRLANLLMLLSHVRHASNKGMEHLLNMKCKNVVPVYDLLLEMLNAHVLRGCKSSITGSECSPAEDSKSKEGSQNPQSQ

On to `O=Cc1cc2ccccc2o1`, for which the Potency result in test [1], in test [2], in test [3], in test [4], in test [5] and in test [7] was “inactive” in each case. The Potency result in test [12] is “inactive”. Besides, the result in test [6], in test [8], in [9], in [10], in test [11] and in test [13] was inactive.

As to `Nc1nnnn1-c1ccccc1`, the Potency result in test [1], in [2], in test [3], in test [4], in test [7] and in [12] was “inactive” throughout. In addition, the Potency entry in test [17] was “inactive”. For the same compound, the result in test [6], in test [14], in test [15], in test [16], in [8] and in test [9] was inactive. The compound was classed as inactive in [10], in test [11] and in test [13].

On to `CC/C=C\CCOC(=O)c1ccccc1O`, for which the Potency result in test [1], in test [2], in test [3], in test [4], in test [12] and in test [17] was “inactive” in each case. Further, the outcome in test [6], in [14], in test [15], in [8], in test [9] and in [10] was inactive. Further, the result in [11], in test [13] and in test [18] was inactive. The Potency in test [7] was 15.4 µM (active).

As to `CC12CCC(C1)C(C)(C)C2O` (centres undefined), the Potency entry in test [2], in [4], in [7], in [12], in test [19] and in test [17] was “inactive” throughout. For the same compound, in test [5], the Potency was 1.95 µM (active). Further, the result in [6], in [14], in test [15], in test [8], in test [9] and in test [10] was inactive. In addition, the call in [11], in test [13] and in [18] was inactive.

As to `CCCCCC/C=C/C(=O)OC`, the Potency entry in test [1], in test [2], in [4], in test [12] and in [19] was “inactive” each time. For the same compound, in [5], the Potency was 49 µM (active). In addition, the result in test [6], in test [8], in test [9], in [10], in test [11] and in test [13] was inactive. The result in [18] was inactive.

Turning to `CCCCSCCCC`, the Potency entry in test [1], in test [2], in test [3], in test [4], in [5] and in [7] was “inactive” in each case. Besides, the Potency entry in [12], in test [19] and in test [17] was “inactive” each time. Moreover, the outcome in test [6], in test [8], in [9], in test [11] and in test [13] was inactive.

`CCCC(=O)OCCC(C)CCC=C(C)C` (centres undefined): the Potency result in test [1], in [2], in test [3], in [5], in [7] and in test [19] was “inactive” each time. The Potency entry in [17] is “inactive”. In addition, the outcome in test [6], in test [14], in test [8], in test [9], in test [10] and in test [11] was inactive. The result in test [13] and in [18] was inactive.

Take `CC(=O)Nc1ccc(OC(=O)c2ccccc2OC(C)=O)cc1`: the Potency entry in [1], in test [2], in [4] and in test [5] was “inactive” throughout. The result in test [6], in test [15], in [16], in test [9], in [10] and in test [11] was inactive. For the same compound, the result in test [13] and in test [18] was inactive.

For `O=Cc1ccccc1Cl`, the Potency entry in [1], in [2], in test [4], in test [5], in test [7] and in test [12] was “inactive” each time. Further, the Potency entry in test [17] was “inactive”. For the same compound, the outcome in [6], in test [14], in test [8], in test [9], in [10] and in test [11] was inactive. Besides, the result in test [13] was inactive.
